Records with an inconclusive call do not appear. Entries that show only a call come without a potency. Active and inactive are the calls of the source. Calls follow the shape of the dose curve; as a rule, active = well fitted inhibition curve with a large enough effect; inconclusive = small, poorly fitted or top-dose-only effect; inactive = no such curve, though single readings can be large or run the other way.
experiment: Confirmatory qHTS for Identification of Small Molecule Inhibitors of Huntingtin Promoter Activity; conditions: HEK293 HTT promoter firefly luciferase reporter, 24 h; series mostly up to 57.5 µM; also: nearly all actives have a fitted effect of over 65% in size
Summary of the method: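 Plated reporter HEK293 cells (24 h) received library compounds at up to 57.5 uM final or 50 uM PTC124, incubated 24 h at 37C; firefly luciferase luminescence was then recorded with Dual-Glo reagent.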
Potency is read from the fitted curve at half-maximal effect.

For CCS(=O)(=O)c1ncc(Cl)c(C(=O)N(Cc2ccccc2)c2ccc(OC)cc2)n1, which Potency is on record?
Its Potency is 10.7 µM (active).

With CCc1ccc(-n2c(SCC(=O)NC(C)CC)nc3n[nH]c(C)c3c2=N)cc1 (stereo not drawn) as the compound, how does the Potency read?
The Potency was “inactive”.

Which Potency does the source give for COc1ccc(S(=O)(=O)Nc2cc3c(cc2NCc2ccccc2)n(C)c(=O)n3C)cc1OC here?
Its Potency is “inactive”.

With CC(C)[C@H](C(=O)Nc1ccc(C(=O)NO)cc1)c1ccccc1 as the compound, how does the Potency read?
Its Potency is “inactive”.

For Cc1ccc(C2=CC(c3ccc(Cl)cc3)n3nc(-c4ccc(C)cc4)nc3N2)cc1 (stereo not drawn), which Potency is on record?
The Potency was “inactive”.

Which Potency does the source give for CCOc1ccccc1NC(=O)C(=O)c1cc(C)n(-c2ccc(F)cc2)c1C here?
Its Potency is “inactive”.

For CN(C)Cc1ccc(-c2nc3cccc4c3n2CCNC4=O)cc1, which Potency is on record?
The Potency was “inactive”.

With Cc1cccc(N2CCN(C(=O)c3ccc(NC(=O)c4nsc5ccccc45)cc3)CC2C)c1 (stereo not drawn) as the compound, how does the Potency read?
Its Potency is “inactive”.

With Cc1ccc(-n2ncc3c(N(CCO)Cc4ccccc4)ncnc32)cc1 as the compound, how does the Potency read?
The Potency was “inactive”.

With CCN(Cc1ccccc1)C(=O)c1cc(-c2ccccc2)n[nH]1 as the compound, how does the Potency read?
Its Potency is “inactive”.

With COc1ccc(-c2ccc3ncc4c(c3c2)n(-c2ccc(N3CCNCC3)c(C(F)(F)F)c2)c(=O)n4C)cn1 as the compound, how does the Potency read?
Its Potency is “inactive”.

Which Potency does the source give for CC(C)c1ccc(Cc2cnc(NC(=O)c3ccc4c(c3)CC(c3ccccc3)OC4=O)s2)cc1 (stereo not drawn) here?
The Potency was 3.79 µM (active).

With Cc1ccc(C(=O)Nc2ccc(F)cc2)cc1S(=O)(=O)N1CCCCCC1 as the compound, how does the Potency read?
Its Potency is “inactive”.

For O=C(c1ccc(CS(=O)c2ccccc2Cl)o1)N1CCN(c2cccc(C(F)(F)F)c2)CC1 (stereo not drawn), which Potency is on record?
The Potency was 3.38 µM (active).

For Cc1cc(SCC(=O)Nc2nsc(-c3ccc(C(C)(C)C)cc3)n2)nc2ccccc12, which Potency is on record?
The Potency was “inactive”.

For COc1ccccc1C1Nc2c(sc3nc(C)cc(C)c23)C(=O)N1c1ccccc1 (stereo not drawn), which Potency is on record?
Its Potency is “inactive”.

Which Potency does the source give for Cc1ccc(CNC(=O)c2c(Nc3c(C)cccc3C)sc(C(=O)c3ccccc3)c2N)cc1 here?
The Potency was 9.53 µM (active).

Which Potency does the source give for COc1ccc([C@@H]2CNC(=O)C2)cc1OC1CCCC1 here?
Its Potency is “inactive”.

For CN(C)C(=O)COC(=O)Cc1ccc(OC(=O)c2ccc(N=C(N)N)cc2)cc1, which Potency is on record?
The Potency was “inactive”.

For CCCCC(=O)Nc1cccc(-c2nc3ccccc3s2)c1, which Potency is on record?
Its Potency is “inactive”.

Which Potency does the source give for O=C(NCc1ccccc1)c1cc2ccc3cccnc3c2[nH]1 here?
The Potency was “inactive”.

Which Potency does the source give for COc1cc(OC)c(OC)cc1/C=C/c1nc2cc3ccccc3cc2c(=O)n1-c1ccc(F)c(Cl)c1 here?
Its Potency is “inactive”.

Which Potency does the source give for COc1ccc(-c2nc(N3CCOCC3)c3sc(CN(C)c4ncc(C(=O)NO)cn4)cc3n2)cn1 here?
The Potency was “inactive”.

For O=C(c1ccc2c(c1)N(Cc1ccccc1)C(=O)c1ccccc1S2(=O)=O)N1CCCCCC1, which Potency is on record?
Its Potency is “inactive”.

Which Potency does the source give for CN(C)c1ccc(C(=C2C=CC(=[N+](C)C)C=C2)c2ccc(N(C)C)cc2)cc1 here?
Its Potency is 3.01 µM (active).

Which Potency does the source give for N#CC[C@H](C1CCCC1)n1cc(-c2ncnc3[nH]ccc23)cn1 here?
Its Potency is “inactive”.

Which Potency does the source give for O=C(NCc1cccc(Cl)c1)C1CCCN(c2nn3cc(-c4ccc(F)cc4)nc3s2)C1 (stereo not drawn) here?
The Potency was 12 µM (active).

For CN1C(=O)c2ccccc2Sc2ccc(NC(=O)NCc3ccc(Cl)cc3)cc21, which Potency is on record?
Its Potency is 23.9 µM (active).

Which Potency does the source give for CC[C@@H]1C(=O)N(C)c2cnc(Nc3ccc(C(=O)NC4CCC(N5CCN(CC6CC6)CC5)CC4)cc3OC)nc2N1C(C)C (stereo partly drawn) here?
Its Potency is “inactive”.

For O=C(Cn1cc(SCc2ccccc2F)c2ccccc21)N1CCCC1, which Potency is on record?
The Potency was “inactive”.

Which Potency does the source give for COc1cc(C[C@@H](CO)[C@H](CO)Cc2ccc(O)c(OC)c2)ccc1O here?
Its Potency is “inactive”.

Which Potency does the source give for CC(C)Oc1ccc(C(=O)N(Cc2ccco2)c2ccccn2)cc1 here?
Its Potency is “inactive”.

With CN(C)c1ccc(Nc2nc(N)n(C(=O)c3c(F)cccc3F)n2)cc1 as the compound, how does the Potency read?
The Potency was “inactive”.

For CCS(=O)(=O)c1oc(-c2ccc(F)cc2)nc1S(=O)(=O)c1ccc(Br)cc1, which Potency is on record?
The Potency was “inactive”.

With CCN(CC)CCNC(=O)c1c(C)[nH]c(C=C2C(=O)Nc3ccc(F)cc32)c1C as the compound, how does the Potency read?
Its Potency is “inactive”.

With Cc1csc2nc(COC(=O)c3ccccc3NC(=O)c3ccccc3Cl)cc(=O)n12 as the compound, how does the Potency read?
Its Potency is “inactive”.

For CCN(CCCNC(=O)c1cc2cc3ccc(C)cc3nc2s1)c1ccccc1, which Potency is on record?
Its Potency is “inactive”.

Which Potency does the source give for FC(F)(F)c1cccc(Nc2nc3nonc3nc2Nc2ccc(Cl)cc2)c1 here?
Its Potency is 0.379 µM (active).

— PubChem BioAssay AID1508621 (National Center for Advancing Translational Sciences (NCATS), 2021)
